Assay outcomes from PubChem.
A selection: hits, their analogues and other compounds. The true share with any hit is near 7.4%.
NPC1 promoter act – activates the NPC1 promoter; Huh7 NPC1 promoter luciferase reporter, 24 h; hit rate 2.4% among 320,000; AID 485313; Potency, µM (doses to about 9.22 µM), inactives show at the top dose activation, usual class: activators; further: % of control where 0% means no effect; nearly all actives have a fitted effect of over 60% in size
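Cells: Huh7 expressing luciferase under the NPC1 promoter, 1500/well. Seeded 2 h, compound added, incubated 24 h at 37 °C. Luciferase reagent, 10 min ambient, then luminescence.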
ELG1 genotox – genotoxicity induction in ELG1-luciferase HEK293T cells | HEK293T ELG1-luciferase reporter, luminescence, 16 h | AID 504466 | hit rate 1.3% among 330,000 | Potency, µM (titrated, usually from 46 µM), for the others: top-dose activity change, positive = activation, hits mostly activators; further: % of control where 0% means no effect; nearly all actives have a fitted effect of over 60% in size
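Reporter readout depends on ELG1 protein level, which increases with genetic stress. After 16 hr compound exposure at 37 °C, luciferase activity was quantified using ONE-Glo.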
SMN2 splice enh – increases expression of the SMN2 splice variant; hit rate 2.8% among 210,000; Potency, µM (top dose mostly 46.1 µM), for inactives: at the top dose activity change, positive = activation, usual class: activators; HEK293 SMN2-luciferase splicing reporter, luminescence, 30-36 h; AID 1458; further: % of control where 0% means no effect; nearly all actives have a fitted effect of over 55% in size
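HEK293 cells carry an SMN2 […]–luciferase reporter in which exon 7 inclusion puts luciferase in frame. Cells were plated 10-12 h before compound addition, then incubated 30-36 h at 37C. ONE-Glo luminescence was read; sodium butyrate at 4.5 mM final served as control.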
Rab9 prom act – activators of Rab9 promoter; Huh7 Rab9 promoter-luciferase reporter, luminescence, 24 h; hit rate 2.8% among 320,000; AID 485297; Potency, µM (titrated, usually from 9.22 µM), for the others: top-dose activation, negative = inhibition, hits mostly activators; further: % of control where 0% means no effect; nearly all actives have a fitted effect of over 60% in size
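Cell-based reporter: Huh7 stable for Rab9 promoter-driven luciferase, plated in reduced-serum medium with 10% FBS at 1500 cells/well, compound-treated 24 h at 37 °C, luminescence read after 10 min reagent.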
FLuc counter – inhibits or activates purified firefly luciferase, miR-21 counter-screen; purified FLuc, Km substrates, luminescence inhibition; Potency, µM (top dose mostly 57.5 µM), inactives show at the top dose activity change, negative = inhibition, most hits filed as inhibitors; hit rate 6.9% among 360,000; AID 588342;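 further: plate controls were vehicle for no effect and reference inhibitor for full effect; nearly all actives have a fitted effect of over 55% in size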
Target sequence (P08659 whole entry, looked up): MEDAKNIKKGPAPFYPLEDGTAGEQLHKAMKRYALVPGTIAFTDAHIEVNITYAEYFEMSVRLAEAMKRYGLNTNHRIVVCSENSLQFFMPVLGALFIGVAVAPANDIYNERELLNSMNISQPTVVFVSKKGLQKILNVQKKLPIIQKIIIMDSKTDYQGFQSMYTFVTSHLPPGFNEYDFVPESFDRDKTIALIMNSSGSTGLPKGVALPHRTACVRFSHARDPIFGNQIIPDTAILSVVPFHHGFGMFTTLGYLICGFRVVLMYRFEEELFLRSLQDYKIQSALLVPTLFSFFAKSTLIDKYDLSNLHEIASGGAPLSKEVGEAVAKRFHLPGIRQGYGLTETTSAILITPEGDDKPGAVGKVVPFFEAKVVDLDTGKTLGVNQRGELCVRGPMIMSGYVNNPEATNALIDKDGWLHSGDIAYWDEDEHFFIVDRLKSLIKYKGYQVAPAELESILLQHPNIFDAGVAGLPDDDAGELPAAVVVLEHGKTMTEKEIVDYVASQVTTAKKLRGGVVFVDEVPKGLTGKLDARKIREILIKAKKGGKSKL
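Purified P. pyralis luciferase, 10 nM final, with Km-level 10 uM D-luciferin and 10 uM ATP in 50 mM Tris acetate pH 7.5, 10 mM Mg acetate, 0.01% Tween-20, 0.05% BSA; 6-point qHTS titration about 60 µM downward; luminescence read.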
* marks the source's active call; other numbers are inactive results; ? = inconclusive; . = no result shown; [ ] = remark or other dose. The call rests on the fitted dose curve; in most records, active means well fitted curve in the direction sought with a large enough effect; inconclusive means small, poorly fitted or top-dose-only effect, or another doubt; inactive means no such curve, though single readings can be large; an effect the other way counts as inactive or inconclusive. Potency means the concentration at half of the fitted maximal effect.

SMILES | NPC1 promoter act | ELG1 genotox | SMN2 splice enh | Rab9 prom act | FLuc counter
CC1=N/C(=C/c2ccc([N+](=O)[O-])cc2)C(=O)N1c1ccc(Cl)cc1Cl | 0.2% | -18.9% | -51.1% | -0.1% | -2.1%
CCCNC(=O)c1ccc2c(c1)N=C(CCC)c1ccccc1S2 | . | . | -29.7% | . | ?
COc1cccc(CC(=O)OCC(=O)NCCc2ccc(F)cc2)c1 | 0.0% | -2.1% | . | -3.2% | 7.8%
O=C(c1cccc([N+](=O)[O-])c1)N1CCOCC1 | -1.7% | 1.2% | -11.9%[1.84 µM] | 3.2% | 1.8%
O=C(/C=C/c1ccc(-c2ccccc2)cc1)NCc1cccnc1 | 20.6% | 2.4% | . | 12.9% | 7.57µM*
Cc1ccc(Nc2nnc(SCC(=O)NCC3CCCO3)s2)cc1 (stereo not drawn) | . | 2.6% | . | . | .
S=C(Nc1ccc(Cl)cc1)NC1CCCCC1 | 28.9% | -4.4% | . | 18.9% | 15.1µM*
O=C(CSc1nnc(NC(=O)c2c(F)cccc2F)s1)NC1CCCCC1 | 8.1% | 6.3% | . | -0.1% | ?
O=C(NCC(c1cccnc1)N1CCOCC1)C(=O)Nc1cccc(Cl)c1 (stereo not drawn) | . | . | . | . | -3.2%
CC(=O)Nc1nc(-c2ccc3c(c2)CCN3C(=O)C2CC2)c(C)s1 | -4.4% | -25.2% | . | -1.2% | ?
COc1nc(-c2ccccc2)cc(-c2ccc(OC)c(OC)c2)n1 | 5.4% | -12.3% | 20.0% | 7.7% | ?
COc1ccc(C2=NNC(c3cc(Cl)cc4c3OCOC4)C2)c(O)c1 (stereo not drawn) | -0.4% | -4.5% | -66.9% | -0.2% | 13.5µM*
O=C(Nc1ccc(Cl)cc1)Nc1ccc(-c2cnco2)cc1 | 4.8% | 8.2% | . | 1.7% | -3.5%
Cc1ccc(/C=N/NC(=O)c2ccc(C(=O)N/N=C/c3ccc(C)s3)o2)s1 | 6.5% | 9.8% | 0.8% | -1.3% | ?
CSc1nc2ccc(NC(=O)c3ccc(=O)n(C)n3)cc2s1 | 28.3% | 22.1% | -17.1% | ? | 16.9µM*
Cc1cc(N/N=C2/CCCc3ccccc32)nc2ccccc12 | 29.2% | -5.4% | -4.3% | ? | 7.57µM*
COc1ccccc1NC(=O)Nc1ccc(Cc2ccncc2)cc1 | 4.5% | 6.2% | -2.6% | 13.3% | 16.9µM*
Cc1ccc(C(=O)COC(=O)c2ccco2)cc1C | 0.9% | 23.1µM* | . | 12.7% | 1.51µM*
CCCCc1cc(=O)oc2cc(OCC(=O)NCc3ccccn3)ccc12 | -0.9% | -0.5% | . | 1.0% | -0.2%
Cc1ccc2cccc(N=Cc3c(C)[nH]n(-c4ccccc4)c3=O)c2n1 | 0.6% | ? | . | -4.4% | 16.9µM*
CCOc1ccc(CCNC(=O)CS(=O)(=O)Cc2nc(-c3cccc(Cl)c3)oc2C)cc1 | . | . | -64.1% | . | -6.1%
Clc1ccccc1OCCn1nnc2ccccc21 | 3.16µM* | ? | . | ? | ?
O=C(COC(=O)c1cccnc1Cl)c1ccc(F)cc1 | 1.7% | 7.5% | 14.1% | 1.0% | 3.01µM*
Cc1ccc(NC(=O)C(=O)NNC(=O)c2cccs2)cc1 | 6.4% | -1.7% | 2.1% | 17.7% | ?
O=c1n(-c2ccccc2)c(=O)n2n1CC(O)C2 | -0.6% | 2.2% | -3.6% | -6.8% | -1.2%
SMILES | NPC1 promoter act | ELG1 genotox | SMN2 splice enh | Rab9 prom act | FLuc counter
CC(C)=NNc1nc(-c2ccc([N+](=O)[O-])cc2)cs1 | 7.3% | 8.7% | -26.0% | 12.0% | ?
Cc1ccc(-c2cc(C(=O)N3CCCCCC3)no2)cc1 | 0.501µM* | ? | . | 0.562µM* | 1.51µM*
Nc1nc(Nc2ccccc2)nc(C(F)(F)F)n1 | 0.4% | 11.4% | . | 20.6% | -28.4%
O=C(Nc1ccc(-c2nc3ccccc3o2)cc1)C1CCCO1 (stereo not drawn) | 0.316µM* | ? | 7.94µM* | 0.447µM* | 1.35µM*
O=C(Nc1ccc2oc(-c3ccccc3)nc2c1)C1CCCO1 (stereo not drawn) | 2.24µM* | 18.4µM* | 11.2µM* | 2.82µM* | 7.57µM*
CC(=O)/C(=C(/O)c1ccccc1)c1nc2ccccc2[nH]1 | 8.9% | 7.9% | 21.6% | 16.7% | 1.2%
Cc1cccc(Nc2nc(Cl)ncc2F)c1C | 0.7% | -1.0% | . | 0.3% | 4.7%
COc1cccc(CN2CCN(Cc3cccc4c3OCO4)CC2CCO)c1 (stereo not drawn) | 0.398µM* | ? | . | 0.0891µM* | 2.39µM*
c1ccc(C2Nc3ccccc3-c3nc4ccccc4n32)nc1 (stereo not drawn) | -5.8% | 1.5% | -8.1% | -1.0% | ?
Cc1ccccc1Cn1ccc(=NCc2ccccc2)cc1 | -16.0% | -10.5% | -45.6% | -21.1% | -1.2%
C[C@@H]1Oc2ccccc2C=C1/C=C/C(=O)O | . | . | 18.1% | . | .
CCS(=O)(=O)N1CCc2nc(-c3ccccc3)sc2C1 | 0.631µM* | ? | . | 1.12µM* | 4.78µM*
O=C1CNC(=O)/C1=C\N1CCN(C(c2ccccc2)c2ccccc2)CC1 | -7.6% | -1.9% | -5.1% | 0.1% | -0.5%
COc1ccc(-c2nc(Cn3c(SCc4ccc(F)cc4)nc4ccncc43)c(C)o2)cc1OC | -4.0% | 0.4% | -7.1% | -8.3% | 13.5µM*
CN(c1cccc(NC(=O)CN2C(=O)c3ccccc3S2(=O)=O)c1)S(C)(=O)=O | 12.8% | 0.9% | 23.1% | -1.0% | 26.9µM*
Cc1cc(N2CCN(C(=O)c3ccco3)CC2)n2ncc(-c3ccccc3)c2n1 | ? | 2.2% | 12.9% | 3.55µM* | 12µM*
c1ccc(-c2nc3ccccc3s2)nc1 | 1.41µM* | ? | 15.8µM* | 1.41µM* | 3.79µM*
Cc1nn(-c2ccccc2)c(C)c1/C=N/n1c(-c2ccc(Cl)cc2)n[nH]c1=S | -0.4% | 10.1% | -9.3% | -1.7% | 3.7%
Cc1cc(N2CCOCC2)n2ncc(-c3ccccc3)c2n1 | 0.562µM* | 0.184µM* | 2.24µM* | 0.708µM* | 0.338µM*
Cc1nn(-c2ccc(N3CCCCC3)nn2)c(C)c1CCC(=O)Nc1ccc(F)cc1 | ? | 5.5% | . | ? | 13.5µM*
Cc1ccc(Nc2nc(N)nc(-c3oc4ccccc4c3C)n2)cc1 | ? | 9.2µM* | 12.6µM* | -1.2% | 7.57µM*
Cc1cc(/C([O-])=C(/C(=S)Nc2ccccc2)[n+]2ccccc2)c(C)n1-c1ccccc1 | 16.8% | 10.3µM* | -0.4% | 21.8% | 12µM*
O=C(CCNC(=O)C1CCN(S(=O)(=O)c2ccc(F)cc2)CC1)NCc1ccncc1 | 1.1% | 1.2% | . | -0.2% | -1.5%
O=C(CN1C(=O)COc2ccc(S(=O)(=O)N3CCCC3)cc21)N1CCN(c2ccc(Cl)cc2)CC1 | . | . | 13.5% | . | 2.5%
